Consider 40 compounds from PubChem BioAssay (NCATS).

Records with an inconclusive call do not appear. Entries that show only a call come without a potency. Activity calls are given as the source filed them. The call rests on the fitted dose curve; in most records, active means well fitted inhibition curve with a large enough effect; inconclusive means small, poorly fitted or top-dose-only effect; inactive means flat fitted curve, though single readings scatter.
Potency means the concentration at half of the fitted maximal effect.

Glutathione peroxidase 1 (Homo sapiens), sequence (P07203 whole entry, looked up): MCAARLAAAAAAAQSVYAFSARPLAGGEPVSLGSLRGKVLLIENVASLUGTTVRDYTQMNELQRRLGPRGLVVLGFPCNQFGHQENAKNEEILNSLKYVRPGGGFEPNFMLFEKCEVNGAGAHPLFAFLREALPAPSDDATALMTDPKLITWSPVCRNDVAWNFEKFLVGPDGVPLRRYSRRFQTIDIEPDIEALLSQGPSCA

For the assay, the target named is Glutathione peroxidase 1 (Homo sapiens) (UniProt P07203). In words: Primary qHTS Assay for Inhibitors of Recombinant Selenoprotein Glutathione Peroxidase 1 (GPX1) (AID 1845191). Further: nearly all actives have a fitted effect of over 65% in size. To be noted: recombinant GPX1, GR-coupled NADPH fluorescence, 15 min; series mostly up to 48.8 µM. The text has this:
Assay Provider: Elias S.J. Arner MD PhD.
Department of Medical Biochemistry and Biophysics
Karolinska Institutet, Solna, Stockholm, Sweden
Selenoprotein glutathione peroxidases (GPX), like the ubiquitously expressed GPX1 and the ferroptosis modulator GPX4, enact their antioxidant activities by reducing hydroperoxides using glutathione. […] GPX1 and GPX4 inhibitors have thus shown promise as anti-cancer agents. Existing inhibitors are often promiscuous, or modulate GPX activity only indirectly, so novel direct inhibitors identified through screening against GPX1 and GPX4 could be valuable. Here, we developed optimized glutathione reductase (GR)-coupled GPX assays for the biochemical high-throughput screen (HTS) of almost 12,000 compounds with known mechanisms of action. Initial hits were triaged using a GR counter-screen, assessed for isoform specificity using a separate GPX2 assay, and were assessed for general selenocysteine-targeting activity using a thioredoxin reductase (TXNRD1) assay. With this suite of assays, we identified novel GPX1/GPX2- and GPX4-specific inhibitors and can here present a validated pipeline for future discovery research for selenoprotein-targeting agents.
SEQUENCE No. (e.g., 1, 2, 3, etc.); […] (e.g., Cells, Incubation, Reagent, etc.); VALUE; DESCRIPTION.
1; Reagent 1; 3 uL; GPx1 enzyme or no enzyme control in 1536-well, black, solid Greiner assay plate.
2; Compound; 25 nL; Kalypsis pin tool (Wako USA) equipped with a 1536-well pin head.
3; Incubation; 30 min; room temperature.
4; Reagent 2; 1 uL; 10 nM GPX1, 1 mM GSH, 0.5 mM CHP, 0.5 mM NADPH, 100 nM GR, 0.01% BSA substrate
5; Detection; Fluorescence; ViewLux microplate reader, excitation 340 nm and emission 450 nm.
6; Incubation; 15 min; room temperature.
7; Detection; Fluorescence; ViewLux microplate reader, excitation 340 nm and emission 450 nm.
NOTES (numbers refer to Sequence numbers above)
1. 3 uL of 16.66 nM GPX1 and 0.016% BSA in assay buffer (50 mM Tris-HCl, 2 mM EDTA (pH 7.5), 150 mM NaCl) was added to columns 3-48 of 1536-well assay plates using a BioRAPTR Flying Reagent Dispenser (Let's Go Robotics (LGR), Carlsbad, CA). A no-enzyme control (0.01% BSA in TES assay buffer) was added to columns 1-2.
2. 25 nL of test compounds and DMSO controls were added to each well with a pin tool (Kalypsys).
3. The assay plates were incubated for 30 minutes at room temperature.
4. 1 uL of master mix (500 nM glutathione reductase (GR), 5 mM reduced glutathione (GSH), 2.5 mM NADPH in assay buffer) was added. 1 uL of cumene hydroperoxide (CHP) ([2.5 mM] in 50% EtOH) was then added within 5 minutes to initiate the reaction. Final concentrations were: 10 nM GPX1, 1 mM GSH, 0.5 mM CHP, 0.5 mM NADPH, 100 nM GR, 0.01% BSA.
5. Initial fluorescence readout (t=0) at 340/450 nm was measured using a ViewLux multimodal detector (PerkinElmer, Waltham, MA).
7. Endpoint fluorescence readout (t=15) at 340/450 nm was measured 15 min after room temperature incubation.
(In qHTS, concentration-response curves come from the screen itself.)
Take `CCCCC/C=C\C/C=C\CCCCCCCC(=O)NC(C)c1ccccc1` (stereo not given): the Potency entry is “inactive”. `C[C@@H](C1=C(CCN(C)C)Cc2ccccc21)c1ccccn1`: the Potency entry was “inactive”.

As for `CO/N=C(/C(=O)N[C@@H]1C(=O)N2C(C(=O)[O-])=C(C[n+]3ccn4ncccc43)CS[C@H]12)c1nsc(N)n1`, the Potency was 20.2 µM (active). Consider `C/C(=C(/OCCOc1ccc(Cl)cc1)c1ccc(Cl)cc1Cl)n1ccnc1`, for which the Potency result is “inactive”.

On to `O=C1[C@@H]2[C@H]3CC[C@H](C3)[C@@H]2C(=O)N1CCCCN1CCN(c2ncccn2)CC1`, for which the Potency entry is “inactive”.

`CO/N=C(/C(=O)N[C@@H]1C(=O)N2C(C(=O)O)=C(Cn3nnc(C)n3)CS[C@H]12)c1csc(N)n1`: the Potency was 14.3 µM (active). On to `Cc1cc(O)c2c(O)c3c(O)cccc3cc2c1`, for which the Potency result was “inactive”.

`CCCCC(O)/C=C(C)/C=C/C=C/C(=O)N1CCCC1=O` (stereo not given): the Potency entry is “inactive”. In the case of `CN1CCCN(C(c2ccccc2)c2ccc(Cl)cc2)CC1` (stereo not given) it was “inactive”; in that of `CC(=O)Nc1ccn(C2COC(COC(=O)c3ccccc3)O2)c(=O)n1` (stereo not given), “inactive”. Consider `CC(C)=CCC/C(C)=C/CC/C(C)=C/CCC(=O)OC/C=C(\C)CCC=C(C)C`, for which the Potency result was “inactive”. As to `CN(CC1(C)CCCO1)S(=O)(=O)c1ccc(Cl)c(S(N)(=O)=O)c1` (stereo not given), the Potency result is “inactive”. Turning to `C=CCOc1cc(Cl)ccc1C(=O)NCCN(CC)CC`, the Potency entry is “inactive”. For `Cn1cc(S(C)=O)c(=O)c2ccc(F)cc21` (stereo not given), the Potency entry was “inactive”. For `C=CC[N+]1([C@H]2C[C@H]3[C@@H]4CC[C@H]5C[C@H](OC(C)=O)[C@@H](N6CCCCC6)C[C@]5(C)[C@H]4CC[C@]3(C)[C@H]2OC(=O)CC)CCCCC1` the value was “inactive”. Take `COC(=O)[C@H]1[C@H]2C[C@@H]3c4[nH]c5cc(OC)ccc5c4CCN3C[C@H]2C[C@@H](OC(=O)/C=C/c2ccc(O)c(OC)c2)[C@@H]1OC`: the Potency result was “inactive”. As for `Nc1c(NC/C=C\COc2cc(CN3CCCCC3)ccn2)c(=O)c1=O`, the Potency entry was “inactive”. For `NS(=O)(=O)c1cc2c(cc1Cl)CN(C1CCCCC1)C2=O`, the Potency entry was “inactive”. Regarding `Cc1oc(=O)oc1COC(=O)[C@@H]1N2C(=O)[C@@H](NC(=O)[C@H](N)c3ccccc3)[C@H]2SC1(C)C`, the Potency result was “inactive”. In the case of `CC(C)N(CCC(=O)c1ccc2ccccc2c1)Cc1ccccc1`, the Potency entry was “inactive”.

For the compound `CCCCCCCCCCCCCCCC[n+]1ccccc1`, the Potency entry was “inactive”.

On to `CCC(=O)Oc1ccc2c(c1)CC[C@@H]1[C@@H]2CC[C@@]2(C)[C@H]1C[C@@H](OC(=O)CC)[C@@H]2OC(=O)CC`, for which the Potency result was “inactive”. `O=C(Nc1ccc(S(=O)(=O)N2CCOCC2)cc1)c1cc(Cl)ccc1NS(=O)(=O)c1ccc(Cl)s1`: the Potency result was “inactive”. Turning to `O=C1NC(=O)/C(=C/c2ccc3c(c2)OC(F)(F)O3)S1`, the Potency result was “inactive”. In the case of `O=C(c1ccccc1)c1ccccc1` it was “inactive”; in that of `CCCCNc1ccc(C(=O)OCCN(CC)CC)cc1`, “inactive”. Turning to `O=C(O)Cc1ccccc1Oc1ccc(Cl)cc1Cl`, the Potency result was “inactive”.

Take `CCC(C(=O)NC(=O)NC(C)=O)c1ccccc1` (stereo not given): the Potency entry is “inactive”. For `CCN(CC)CC(=O)Nc1c(C)cccc1C(=O)OC`, the Potency result was “inactive”. With `CCC1=C[C@@H]2CN(C1)Cc1c([nH]c3ccccc13)[C@@](C(=O)OC)(c1cc3c(cc1OC)N(C)[C@H]1[C@@](O)(C(=O)OC)[C@H](OC(C)=O)[C@]4(CC)C=CCN5CC[C@]31[C@@H]54)C2`, the Potency result is “inactive”. Regarding `O=C(NN1CCCC1)NS(=O)(=O)c1ccc(Cl)cc1`, the Potency result was “inactive”. In the case of `CC(C)(C)NCC(O)COc1ccccc1OCC1CCCO1` (stereo not given) it was “inactive”; in that of `CN1C(CSCC(F)(F)F)Nc2cc(Cl)c(S(N)(=O)=O)cc2S1(=O)=O` (stereo not given), “inactive”; in that of `O=C(Nc1ccc(Cl)cc1)Nc1ccc(Cl)c(C(F)(F)F)c1`, “inactive”. With `COC(=O)/C=C\C(=O)OC`, the Potency result was “inactive”. For `CCOC(=O)NNc1nncc2ccccc12` the value was “inactive”; for `C[C@H]1C[C@H]2[C@@H]3CCC4=CC(=O)C=C[C@]4(C)[C@H]3C(=O)C[C@]2(C)[C@@]1(O)C(=O)CO`, “inactive”.

Consider `Oc1ccc(CCNCCCCCCNCCc2ccccc2)cc1O`, for which the Potency result is “inactive”. For `C1N2CN3CN1CN(C2)C3` the value was “inactive”; for `O=[N+]([O-])c1nccn1CO[C@@H](CO)[C@H](O)CO`, “inactive”.
